# CYP2C19 activ = increases human CYP2C19 enzyme activity; activation factor at 5 µM; recombinant CYP2C19, luciferin-H EGE luminescence; stronger effect = higher value; 0 = fully inhibited enzyme, 1 = untreated enzyme; P33261; 96,000 tested, under 10 active; AID 1025;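 active means activation factor of at least 2 at 5 µM in the primary screen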
# CYP2C9 act = increases human cytochrome P450 2C9 activity | recombinant CYP2C9, luciferin-H conversion, luminescence; stronger effect = higher value; factor 1 = untreated enzyme, 0 = blocked | 96,000 compounds, 1.4% hits | activation factor at 5 µM | P11712;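 active means activation factor of 2 or more for CYP2C9 at a 5 µM dose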
# CYP2C19 inh = blocks human cytochrome P450 2C19; P33261; CYP2C19 Supersomes, luciferin-H EGE luminescence, 30 min; inhibition, % at 5 µM; 96,000 compounds, 21% hits; AID 778;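 active means CYP2C19 inhibition above a set limit at 5 µM in the primary screen, cut at about 50% in these data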
# CYP2C9 inh = human CYP2C9 inhibition; inhibition, % at 5 µM; CYP2C9 Supersomes, luciferin-H conversion, luminescence; 96,000 compounds, 20% hits; P11712;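 active means blocking of liver enzyme CYP2C9 beyond about 50% at 5 µM, limit read from the data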
# PLAP act = activators of human placental alkaline phosphatase. purified PLAP enzyme, luminescent substrate read-out; stronger effect = higher value. AID 696. activation fold at 20 µM. 96,000 compounds, 1.2% hits; in the data active means activation fold above about 2
# Target sequence (P05187 whole entry, looked up): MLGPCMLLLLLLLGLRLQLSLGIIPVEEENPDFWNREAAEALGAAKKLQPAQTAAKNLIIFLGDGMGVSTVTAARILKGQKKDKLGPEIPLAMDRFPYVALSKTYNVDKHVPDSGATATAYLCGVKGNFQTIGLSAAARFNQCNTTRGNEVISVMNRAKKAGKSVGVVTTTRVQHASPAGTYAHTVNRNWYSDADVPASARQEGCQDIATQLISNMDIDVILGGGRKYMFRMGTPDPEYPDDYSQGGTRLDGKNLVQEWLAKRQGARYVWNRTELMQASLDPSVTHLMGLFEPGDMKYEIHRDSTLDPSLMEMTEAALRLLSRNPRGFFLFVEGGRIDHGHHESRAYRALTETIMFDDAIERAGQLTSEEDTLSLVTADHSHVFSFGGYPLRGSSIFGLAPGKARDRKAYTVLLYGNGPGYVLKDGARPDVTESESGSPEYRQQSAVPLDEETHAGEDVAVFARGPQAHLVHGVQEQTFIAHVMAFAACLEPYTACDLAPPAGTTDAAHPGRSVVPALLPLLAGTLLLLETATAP
# A number is an active result; – = inactive. This is a sample that favours compounds with a hit; in the whole collection about 31% have one here.
SMILES,CYP2C19 activ,CYP2C9 act,CYP2C19 inh,CYP2C9 inh,PLAP act
O=C(Nc1ccc2c3c(cccc13)CC2)c1ccc(Br)o1,–,–,–,–,–
CC(C)CC1C(C#N)=C(N)Oc2n[nH]c(-c3cccs3)c21 (centres undefined),–,–,67,–,–
Cc1cc(C)c(S(=O)(=O)c2ccccc2)c(OC(=O)c2c(Cl)cccc2Cl)n1,–,–,–,–,–
S=C(Nc1ccccc1Cl)Nc1ccc(Cl)cc1Cl,–,–,58,–,–
COc1cc2cc(CN(C(=O)NC3CCCCC3)C3CCCC3)c(=O)[nH]c2cc1OC,–,–,–,–,–
O=C(COC(=O)c1ccncc1)NCc1ccccc1,–,–,85,65,–
CC1CCN(CCCCOc2ccc([N+](=O)[O-])cc2)CC1,–,–,–,–,–
Cc1cccc(N2CCN(C(=O)c3ccc(CS(=O)(=O)c4ccccc4C)o3)CC2C)c1 (centres undefined),–,–,58,84,–
O=C(CCc1ccc(S(=O)(=O)NC2CCCCC2)cc1)Nc1ccccc1,–,–,–,–,–
c1ccc(CSc2nnnn2-c2ccccc2)cc1,–,–,71,–,–
O=C(NCc1ccco1)C1(S(=O)(=O)c2ccc(Cl)cc2)CC1,–,–,73,–,–
Cc1ccc(-c2nnc(CSc3nnc(COc4cccc5ccccc45)n3-c3ccccc3)o2)cc1,–,–,–,59,–
Cn1c(C(=O)OCC(=O)NCc2cccs2)cc2sccc21,–,–,51,66,–
Cc1cccc(C)c1OCc1nnc(SCC(=O)Nc2ccccc2F)o1,–,–,–,59.3,–
CCN(CC)S(=O)(=O)c1cccc(C(=O)NC2CCCCC2)c1,–,–,–,58,–
O=c1cnnc(SCCc2ccccc2)[nH]1,–,–,–,–,–
O=C(Nc1ccc(S(=O)(=O)NCc2ccco2)cc1)c1ccncc1,–,–,94,98,–
CCS(=O)(=O)N1CCN(Cc2nc3ccccc3c(=O)[nH]2)CC1,–,–,–,–,–
O=C(c1ccccc1CCc1ccccc1)N1CCOCC1,–,–,–,–,–
CN(c1ccccc1C(=O)Nc1cccc(Cl)c1Cl)S(C)(=O)=O,–,–,64.8,–,–
CCN(CC)C(=O)CSc1nc2c(sc(=S)n2-c2ccccc2)c(=O)n1Cc1ccco1,–,–,–,67,–
O=C(C(Cc1ccccc1)n1cccc1)N1CCN(c2ccccc2)CC1 (centres undefined),–,–,94.8,–,–
COCC(=O)N(Cc1ccco1)c1nnc(C2CCOC2)s1 (centres undefined),–,–,–,–,–
CN(C)c1ccc(C2OC(=O)C(C)(C)C(=O)C2(C)C)cc1 (centres undefined),–,–,–,–,–
CCOC(=O)c1cc2sccc2n1Cc1ccccc1,–,–,–,–,–
SMILES,CYP2C19 activ,CYP2C9 act,CYP2C19 inh,CYP2C9 inh,PLAP act
CC(=O)c1c(N2CCCC2)[nH]c(-c2ccccc2)nc1=S,–,–,51,–,–
CCN(CC)S(=O)(=O)c1ccc(S(=O)(=O)Nc2ccc3c(c2)oc2ccccc23)cc1,–,–,69.6,99.5,–
c1cncc(-c2csc(NCc3ccco3)n2)c1,–,–,86.1,74.5,–
COc1cccc(-c2nc(NCCN3CCOCC3)c3ccccc3n2)c1O,–,–,–,56,–
O=C(C1CCCCC1)N1CCCc2ccccc21,–,–,67,–,–
CCCCC(=O)Nc1cccc(NC(=O)c2ccccc2Br)c1,–,–,58.2,72.6,–
COC(=O)C1=C(N)Oc2cc(C)n(CCN3CCOCC3)c(=O)c2C1c1cccnc1 (centres undefined),–,–,71,–,–
O=S1(=O)c2ccccc2N=NN1Cc1cc(Cl)cc(Cl)c1,–,–,–,53.5,–
CCN(CC)CCNC(=O)c1cc2c(-c3ccc(Cl)cc3)nn(C)c2s1,–,–,–,–,–
Cc1[nH]c2ccccc2c1C1(O)C(=O)N(Cc2ccc3c(c2)OCO3)c2ccccc21 (centres undefined),–,–,82.8,72.8,–
O=c1/c(=C\c2ccc(O)cc2)sc2n1C(c1ccccc1)C(c1ccccc1)=NN=2 (centres undefined),–,–,–,56,–
COc1cccc(/C=N/NC(=O)CO/N=C(\C)c2cccs2)c1OC,–,–,–,–,–
O/N=C1/CCSc2ccccc21,–,–,–,–,–
COc1ccc(N/C(C)=C2/C(=O)C(=O)N(CCO)C2c2ccc([N+](=O)[O-])cc2)cc1 (centres undefined),–,–,–,–,–
CCC1=NN(C(=O)Cc2ccc(OC)cc2)C(O)(C(F)(F)F)C1 (centres undefined),–,–,53,–,–
Cn1nc(-c2ccc(Cl)cc2)c2cc(C(=O)NCCN3CCOCC3)sc21,–,–,–,70.5,–
Cc1nnc2c(NC(C)C)nc3ccccc3n12,–,–,–,–,–
CCCCOc1ccc(S(=O)(=O)NCc2csc(C)n2)cc1,–,–,–,–,–
Cc1ccc(Cl)cc1NC1=C/C(=N\S(=O)(=O)c2cccs2)c2ccccc2C1=O,–,–,66,92,–
CCCc1cc(NCC2CCCO2)n2c(nc3ccccc32)c1C#N (centres undefined),–,–,–,60,–
CCn1nc(C(=O)N2CCN(Cc3ccc4c(c3)OCO4)CC2)c2ccccc2c1=O,–,–,–,61,–
O=C(Nc1ccccc1-c1ccccc1)NC1CCN(CC(=O)N2CCOCC2)CC1,–,–,–,–,–
Cn1nc(C(=O)NC2CCCCC2)c2ccccc2c1=O,–,–,–,–,–
COc1ccc(OCCn2cncn2)cc1,–,–,–,–,–
O=C1CCC(=O)N1OCCOc1ccc2c(c1)CCC2,–,–,–,–,–
SMILES,CYP2C19 activ,CYP2C9 act,CYP2C19 inh,CYP2C9 inh,PLAP act
COc1cc(NC(=O)c2ccco2)c(OC)cc1NC(=O)Nc1ccccc1Cl,–,–,85,60,–
COc1cc(OC)cc(-c2nnc(SCC(=O)N(Cc3ccccc3)C(C)(C)C)o2)c1,–,–,78,–,–
Cc1ccc(-c2nnc(Nc3ccc4c(c3)nc(C)n4C)c3ccccc23)cc1,–,–,–,–,–
CCc1nc2ccc(C(=O)NCc3ccco3)cc2nc1CC,–,–,–,–,–
C=CCN1C(=O)C(Cc2ccc(OC)cc2)S/C1=N/N=C/c1ccco1 (centres undefined),–,–,78.2,–,–
CCn1ccc(C(=O)Nc2ccc(S(=O)(=O)Nc3ccccc3OC)cc2)n1,–,–,80.7,81.6,–
COc1ccc2c(c1)NC1(O)c3ccccc3C(=O)C21O (centres undefined),–,–,–,–,–
COc1ccc(-c2nnn(CC(=O)N(CC(=O)NCCC(C)C)Cc3cccs3)n2)cc1OC,–,–,–,–,–
COc1cc(CN2CCC(C(=O)N3CCCC(C)C3)CC2)cc(Br)c1O (centres undefined),–,–,–,–,–
CCOC(=O)c1cc(-c2nnc(-c3ccc(Cl)cc3)o2)c(C)nc1C,–,–,–,–,–
